Sa RN4220 lethal – S. aureus RN4220 growth inhibition; inhibition, % (test concentration not listed); OD600, 16 h; hit rate 0.33% among 330,000; in the data active = inhibition above about 85%;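 note: plate controls were untreated cells for no effect and reference antibiotic for full effect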
CCHF vOTU inh-1 – blocks the CCHF virus ovarian tumor domain protease; CCHFV vOTU protease, Pep-AMC fluorescence; AID 651958; hit rate 0.55% among 370,000; inhibition, % at 11.5 µM; note: 0% = vehicle wells with enzyme and 100% = no enzyme wells
ugtP null kill – growth inhibition of S. aureus ugtP deletion strain; S. aureus RN4220 ugtP deletion, OD600 growth, 16 h; growth inhibition, % (no concentration beside the values); hit rate 0.54% among 330,000; AID 1259309; in the data active = growth inhibition above about 68%;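 note: plate controls were untreated wells for no effect and antibiotic for full effect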
PriA SSB inh – inhibitors of Klebsiella pneumoniae PriA binding to SSB C-terminal tail. inhibition, % at 33 µM. AlphaScreen SSBct-PriA binding, biotinylated peptide. AID 1272365. hit rate 0.6% among 430,000; in the data active = inhibition mostly above about 37%, no sharp cut-off; inactive = mostly below about 20%;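 note: plate controls were negative control peptide for no effect and reference peptide for full effect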
DUSP3 inh – blocks human VHR1 dual specificity phosphatase; P51452; recombinant VHR phosphatase, pNPP absorbance; inhibition, % at 13.3 µM; hit rate 0.52% among 290,000; AID 1654; in the data active = inhibition above about 50%
Target sequence (P51452 whole entry, looked up): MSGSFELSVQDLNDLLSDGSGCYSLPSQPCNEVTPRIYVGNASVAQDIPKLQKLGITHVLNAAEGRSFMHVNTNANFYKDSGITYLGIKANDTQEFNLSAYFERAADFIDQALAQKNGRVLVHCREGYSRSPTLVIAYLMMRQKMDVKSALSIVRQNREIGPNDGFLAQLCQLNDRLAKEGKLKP
CCHF vOTU inh-2 – CCHFV vOTU protease inhibition, confirmation. shares compounds with CCHF vOTU inh-1. Recombinant CCHFV vOTU, Pep-AMC fluorescence. inhibition, % at 11.5 µM. hit rate 17% among 1,900
* hit, by the source's call; i = inactive; . = no result shown. An excerpt weighted towards active compounds, which were near 1.5% of everything screened. Cut-off read from the data, not from the text of the source, unless noted: active = inhibition above about 30%; inactive = the rest.

SMILES	Sa RN4220 lethal	CCHF vOTU inh-1	ugtP null kill	PriA SSB inh	DUSP3 inh	CCHF vOTU inh-2
CCOC(=O)CC1(C)Oc2ccccc2N1S(=O)(=O)c1ccc(C)cc1 (stereo not given)	.	30*	.	.	.	-23
O=c1[nH]ncc(NN=Cc2ccncc2)c1Cl	3	.	3	-21	.	.
O=C(CSc1ccc(Cl)cc1)c1ccco1	4	.	81	0	2	.
O=C(NCCN1CCN(c2ccccc2)CC1)C1CCCC1	.	.	.	-16	.	.
CCOC(=O)C1=C(Cc2ccc(C)cc2)C(=O)c2ccccc2C1=O	.	96*	.	.	12	-9
CSC1=N/C(=C\c2ccc(C)o2)C(=O)S1	4	30*	16	-1	3	-8
COc1ccc(N2CC(C(=O)Nc3nnc(C4CCCCC4)s3)CC2=O)cc1 (stereo not given)	0	30*	15	-3	-11	5
O=C(c1ccc(S(=O)(=O)c2ccccc2)cc1)N1CCc2ccccc2C1	7	35*	-1	7	-2	-17
COC(=O)[C@]12C[C@H](CC(=O)NCc3cccc(C(F)(F)F)c3)C(=O)N(Cc3ccco3)C1=C[C@H](C(C)C)O[C@@H]2C1CC1	.	31*	.	.	.	0
O=C(c1ccc2nc(-c3ccco3)c(-c3ccco3)nc2c1)N1CCN(c2ccccc2)CC1	2	48*	-3	13	-5	-8
C[C@H]1CNCCN1c1ccc(N2CC[C@@H](O)C2)c(C#N)c1	.	34*	.	.	.	-20
CC(=O)c1c(Nc2cccc(Cl)c2)oc(C)cc1=O	.	.	.	-9	.	.
N#Cc1cc([N+](=O)[O-])ccc1NC(=O)CSc1n[nH]c(=O)n1C1CC1	4	32*	0	-14	.	-15
Cc1nn(C)c(C(=O)N/N=C/c2ccccc2)c1[N+](=O)[O-]	.	31*	.	.	-10	-13
CCOc1cc(/C=N/Nc2ncc(F)c(N3CCOCC3)n2)ccc1Oc1nc(Cl)ncc1F	.	.	.	i	.	.
CN(C)c1ccc(-c2[nH][nH]c(=O)c2NC(=O)c2ccccn2)cc1	.	113*	.	.	.	2
O=C(NCc1ccc2c(c1)OCO2)c1ccc(N2CCCCCC2)c([N+](=O)[O-])c1	-8	1	5	24	4	.
CCN1c2ccccc2NC2C1C(C(C)=O)C(=O)N2c1ccc(Cl)cc1 (stereo not given)	-1	22	-19	7	1	.
CCCCCc1c(-c2ccc(Cl)cc2)ncn1CCc1ccccc1OC	.	37*	.	.	.	8
O=c1[nH]ncc(N/N=C\c2cccs2)c1Cl	.	30*	.	.	22	-8
Cc1noc(Cc2ccccc2NC(=O)c2ccc3nsnc3c2)n1	.	.	.	23	.	.
CC(C)C(=O)NCC1CCN(C(C)C)CC1	.	.	.	-9	.	.
O=C(O)c1cccc(NC2=C(n3nnc4ccccc43)C(=O)c3ccccc3C2=O)c1	5	79*	2	-8	-12	85*
NC(=Nc1nc2c(c(=O)[nH]1)CCCC2)Nc1ccc(Oc2ccccc2)cc1	.	.	.	-17	.	.
CC(C)Oc1ccc(C(=O)NCC(c2ccc3c(c2)CCCN3C)N2CCN(C)CC2)cc1 (stereo not given)	.	.	.	36	.	.
SMILES	Sa RN4220 lethal	CCHF vOTU inh-1	ugtP null kill	PriA SSB inh	DUSP3 inh	CCHF vOTU inh-2
COCCN1C=C2C(=O)C(C)(OC(=O)C3CCCC3)C(=O)C(c3ccccc3)=C2C=C1CCCC(=O)OC (stereo not given)	8	34*	3	0	22	39*
CSc1ccc(C(c2c(C(=O)O)[nH]c3ccccc23)c2c(C(=O)O)[nH]c3ccccc23)cc1	30	22	-12	3	14	.
O=C(O)Cn1c2c(c3ccccc31)CCCC2	.	30*	.	6	8	-17
CCCCCCCCN1C(=O)[C@H](CC(=O)NCc2ccccc2)C[C@@]2(C(=O)OC)CCCCC=C12	.	40*	.	.	.	31*
CCOc1ccc(S(=O)(=O)N2C3CCC2CC(S(=O)(=O)c2ccccc2)C3)cc1 (stereo not given)	.	.	.	-4	.	.
Cc1ccc(S(=O)(=O)/N=C2/NC(=O)/C(=C/c3ccc(Br)o3)S2)cc1	41	36*	17	.	-16	11
C/C(Cl)=C\Cn1c(N2CCCCCC2)nc2c1c(=O)n(C)c(=O)n2C	4	31*	9	3	-1	-11
CCc1cc(=O)[nH]c(-n2[nH]c(-c3ccccc3)cc2=O)n1	.	-8	.	3	40	.
COC(=O)c1sccc1S(=O)(=O)NCc1cc(-c2ccco2)n(C)n1	.	.	.	-17	.	.
CN(C)c1ccc(-c2[nH][nH]c(=O)c2NC(=O)c2ccc3ccccc3n2)cc1	.	105*	.	.	.	-11
Cc1c(C(=O)Nc2ccccc2-c2cn3ccsc3n2)cnn1-c1ccccc1	.	.	.	-6	.	.
Cc1ccc(NC2=CC(=O)C(=O)c3ccccc32)cc1	57	93*	38	41	-1	70*
COc1cccc(C(=O)C2C(=O)N(c3ccccc3)N=C2c2ccccc2)c1 (stereo not given)	.	.	.	-4	.	.
CCCCCCCCN1C(=O)[C@@H](CC(=O)NCc2ccccc2)C[C@@]2(C(=O)OC)C1=C[C@H](C(C)C)O[C@@H]2C1CC1	.	39*	.	.	.	12
O=c1c(=Nc2ccccc2O)c(=O)c2ccccc12	.	49*	.	0	1	-1
COc1cccc(CNCCO)c1OCc1ccc(Cl)cc1	6	0	15	8	16	.
CC(=O)Nc1ccc(NC(=O)CSc2nc(CC(=O)NCCC3=CCCCC3)cs2)cc1	.	.	.	-1	.	.
CS(=O)(=O)NCC1CN(c2ccc(F)cc2)C(=O)O1 (stereo not given)	.	.	.	-2	.	.
COc1ccc(F)cc1S(=O)(=O)NCCn1nc(-n2cncn2)ccc1=O	.	.	.	-4	.	.
CN(C(=O)c1ccc2c(=O)n3c(nc2c1)CCCCC3)c1ccccc1Cl	8	-11	-3	8	20	.
CCOCCCn1c(N)c(C(=O)Nc2sc3c(c2C(=O)OC)CCCC3)c2nc3ccccc3nc21	-3	31*	-1	7	10	-5
CCCCn1c(NC(=O)c2ccco2)c(C(=O)OCC)c2nc3ccccc3nc21	34	55*	-9	5	-1	-97
O/N=C1/CCc2cccc3cccc1c23	.	-9	.	.	29	.
Oc1cc(NCCc2cccnc2)cc2cccnc12	15	41*	-2	85*	.	13
COc1ccc(C(O)c2nccc3cc(OC)c(OC)cc23)cc1OC (stereo not given)	-9	90*	15	5	4	-10
CC1CCCN(c2ccc(C(=O)NCc3ccc4c(c3)OCO4)cc2[N+](=O)[O-])C1 (stereo not given)	-6	31*	2	33	-12	-12
N#CC(C#N)=Cc1ccc(N2CCOCC2)cc1	2	30*	-4	-2	15	-8
O=S(=O)(c1ccc2nc(-c3ccco3)c(-c3ccco3)nc2c1)N1CCOCC1	5	73*	-2	-6	3	40*

Screening data deposited in PubChem BioAssay by several laboratories.
